Test results reported in PubChem BioAssay (NCI).
The panel holds about 79,000 compounds, 15% with a hit somewhere; the sample as a whole holds those more often. Activity calls are given as the source filed them. No stated cut-off is given here; in the data, active means growth inhibition above about 70%; inactive means the rest.

Columns and labels:
[1] = NCI Yeast Anticancer Drug Screen. Data for the rad50 strain (AID 155);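 further: 0% = growth of vehicle-only cultures of the same strain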; conditions: S. cerevisiae rad50 strain growth inhibition, hits give high values
Method in brief: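 Cells are treated with compound, grown, and their growth is then scored against vehicle-only cultures of the same repair-deficient yeast strain.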

[2] = NCI Yeast Anticancer Drug Screen. Data for the mec2-1 strain (AID 157); conditions: S. cerevisiae mec2-1 strain, hits give high values
Method in brief: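 Using mec2-1 yeast: add compound, measure growth, express inhibition versus vehicle-treated cultures.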

[3] = NCI Yeast Anticancer Drug Screen. Data for the sgs1 mgt1 strain (AID 161);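 further: 0% = growth of cultures given vehicle only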; conditions: S. cerevisiae sgs1 mgt1 strain, hits give high values
Method in brief: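 Compounds are added to genetically altered yeast, and growth is compared with cultures given vehicle alone to give percent inhibition.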

[4] = NCI Yeast Anticancer Drug Screen. Data for the cln2 rad14 strain (AID 165);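 further: 0% = growth equal to vehicle treated cultures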; conditions: S. cerevisiae cln2 rad14 strain, hits give high values
Method in brief: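 Yeast strain cln2 rad14, bearing defects in cell cycle control and DNA repair, serves as the test system; values reflect growth inhibition compared with vehicle.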

[5] = NCI Yeast Anticancer Drug Screen. Data for the bub3 strain (AID 167); conditions: S. cerevisiae bub3 mutant strain, hits give high values
Method in brief: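 Part of a panel of yeast mutants defective in DNA damage repair or cell cycle regulation. Each strain is grown with compound, and inhibition is calculated relative to solvent-treated cultures.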

[6] = NCI Yeast Anticancer Drug Screen. Data for the mlh1 rad18 strain (AID 175); conditions: S. cerevisiae mlh1 rad18 strain growth inhibition, hits give high values
Method in brief: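 Steps: expose repair-defective yeast to compound; measure growth; express inhibition against vehicle-treated controls.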

[7] = at 5.0 µM (retest, dose inferred, filed as 0.5)
[8] = at 50.0 µM (retest, dose inferred, filed as 5.0)

Measured: growth inhibition

COc1ccc(-c2c(CO)cc(OC)c(OC)c2OC)c(CO)c1
active: [1]; at 50.0 µM 93.5% | [2]; at 50.0 µM 98.8% | [4]; at 50.0 µM 98% | [5]; at 50.0 µM 98.7% | [6]; at 50.0 µM 99%
inactive: [1]; [7] -1% | [1]; [8] 6% | [2]; [7] -9% | [2]; [8] 21% | [3]; [7] -5% | [3]; [8] 22% | [3]; at 50.0 µM 64.5% | [4]; [7] -2% | [4]; [8] 10% | [5]; [7] 1% | [5]; [8] 43% | [6]; [7] 13% | [6]; [8] 41%

CCCC(CC)c1cc(O)c(O)cc1C(CC)CCC (stereo not given)
active: [1]; at 50.0 µM 73% | [4]; [8] 70% | [4]; at 50.0 µM 79.8% | [6]; at 50.0 µM 77.8%
inactive: [1]; [7] 1% | [1]; [8] 56% | [2]; [7] -18% | [2]; [8] 33% | [2]; at 50.0 µM 69.5% | [3]; [7] 9% | [3]; [8] 29% | [3]; at 50.0 µM 43.9% | [4]; [7] -5% | [5]; [7] -9% | [5]; [8] 54% | [5]; at 50.0 µM 65.8% | [6]; [7] 6% | [6]; [8] 62%

CCCCCCCCCCCCCCCCCCOP(=O)([O-])OCC[N+](C)(C)C
inactive: [1]; [7] 14% | [2]; [7] -2% | [3]; [7] -2% | [4]; [7] 15% | [5]; [7] 7% | [6]; [7] 10%
active: [1]; [8] 99% | [1]; at 50.0 µM 90.5% | [2]; [8] 99% | [2]; at 50.0 µM 92% | [3]; [8] 99% | [3]; at 50.0 µM 92.5% | [4]; [8] 89% | [4]; at 50.0 µM 89.5% | [5]; [8] 99% | [5]; at 50.0 µM 90.3% | [6]; [8] 99% | [6]; at 50.0 µM 91.6%

Cn1c(-c2ccccc2)c(CCNC(=O)C2CCC2)c2ccccc21
inactive: [1]; [7] 18% | [1]; [8] 18% | [2]; [7] 14% | [2]; [8] 14% | [3]; [7] 12% | [3]; [8] 12% | [4]; [7] 7% | [4]; [8] 7% | [5]; [7] 11% | [5]; [8] 11% | [6]; [7] 18% | [6]; [8] 18%
active: [1]; at 50.0 µM 81.2% | [2]; at 50.0 µM 86% | [3]; at 50.0 µM 79.2% | [4]; at 50.0 µM 77.3% | [5]; at 50.0 µM 79.2% | [6]; at 50.0 µM 75.2%

CC(=O)NC1=C(Sc2ccc([N+](=O)[O-])cc2)C(=O)c2ccccc2C1=O
active: [1]; [7] 96% | [1]; [8] 98% | [2]; [7] 98% | [2]; [8] 96% | [3]; [7] 98% | [3]; [8] 99% | [5]; [7] 75% | [6]; [7] 98% | [6]; [8] 99%
inactive: [1]; at 50.0 µM 61.4% | [2]; at 50.0 µM 11.1% | [3]; at 50.0 µM 21.9% | [4]; [7] 46% | [4]; [8] 13% | [4]; at 50.0 µM -18.1% | [5]; [8] 5% | [5]; at 50.0 µM 62% | [6]; at 50.0 µM 51.5%

NC(N)=Nc1ccc(C(=O)Oc2c(Cl)cc([N+](=O)[O-])cc2Cl)cc1
inactive: [1]; [7] -30% | [1]; [8] 46% | [1]; at 50.0 µM 48% | [2]; [7] -6% | [2]; [8] 28% | [2]; at 50.0 µM 30.2% | [3]; [7] 4% | [3]; [8] 65% | [4]; [7] -9% | [4]; [8] 32% | [4]; at 50.0 µM 21.9% | [5]; [7] -6% | [5]; [8] 40% | [5]; at 50.0 µM 25.9% | [6]; [7] 12% | [6]; [8] 56% | [6]; at 50.0 µM 32.9%
active: [3]; at 50.0 µM 71.1%

CC(NNC(=S)NCc1ccccc1)c1cc2ccccc2cn1 (stereo not given)
inactive: [1]; [7] 12% | [2]; [7] 9% | [3]; [7] 14% | [4]; [7] 3% | [5]; [7] 11% | [6]; [7] 19%
active: [1]; [8] 88% | [1]; at 50.0 µM 82.2% | [2]; [8] 93% | [2]; at 50.0 µM 80.8% | [3]; [8] 91% | [3]; at 50.0 µM 86.9% | [4]; [8] 79% | [4]; at 50.0 µM 80% | [5]; [8] 93% | [5]; at 50.0 µM 83.7% | [6]; [8] 93% | [6]; at 50.0 µM 89.7%

O=[N+]([O-])c1ccccc1SCc1ccccc1
inactive: [1]; [7] 17% | [1]; [8] 47% | [2]; [7] -18% | [2]; [8] 35% | [2]; at 50.0 µM 15.8% | [3]; [7] 16% | [3]; [8] 49% | [3]; at 50.0 µM 54.7% | [4]; [7] 15% | [4]; [8] 43% | [4]; at 50.0 µM 44% | [5]; [7] -1% | [5]; at 50.0 µM 30.8% | [6]; [7] 13% | [6]; at 50.0 µM 52.6%
active: [1]; at 50.0 µM 85.4% | [5]; [8] 79% | [6]; [8] 74%

O=c1cc2cccccc-2cc1O
inactive: [1]; [7] -132% | [2]; [7] -42% | [3]; [7] -48% | [4]; [7] -43% | [5]; [7] -65% | [6]; [7] -130%
active: [1]; [8] 94% | [1]; at 50.0 µM 87.2% | [2]; [8] 95% | [2]; at 50.0 µM 70% | [3]; [8] 96% | [3]; at 50.0 µM 83.5% | [4]; [8] 89% | [4]; at 50.0 µM 86% | [5]; [8] 95% | [5]; at 50.0 µM 91.5% | [6]; [8] 95% | [6]; at 50.0 µM 86.3%

C/C=C/C/S(=N\S(=O)(=O)c1ccc(C)cc1)c1ccccc1 (stereo not given)
active: [1]; [8] 93% | [1]; at 50.0 µM 96.7% | [2]; [8] 88% | [2]; at 50.0 µM 95.5% | [3]; [8] 97% | [3]; at 50.0 µM 81.5% | [4]; [8] 73% | [5]; [8] 97% | [5]; at 50.0 µM 94.7% | [6]; [8] 95% | [6]; at 50.0 µM 93.3%
inactive: [1]; [7] 4% | [2]; [7] 4% | [3]; [7] 11% | [4]; [7] 1% | [4]; at 50.0 µM 40.9% | [5]; [7] -7% | [6]; [7] 5%
